In PubChem BioAssay (NCATS):
Several values for one entry are separate records, joined by “and”; a condition that tells them apart may be missing. Equal entries are not always repeated. Inconclusive results are not listed. Activity calls are given as the source filed them. Unless noted, the call rests on the fitted dose curve; in most records, active means well fitted curve in the direction sought with a large enough effect; inconclusive means small, poorly fitted or top-dose-only effect, or another doubt; inactive means no such curve, though single readings can be large; an effect the other way counts as inactive or inconclusive.

How the values were obtained:
[1] = Nrf2 qHTS screen for inhibitors: Validation (AID 493153; active means well fitted inhibition curve with a large enough effect in the main read-out, with a control signal flat, not every such curve was filed as active); conditions: viability change: measured here: cytotoxicity max response
Method in brief: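 A549 cells carrying ARE-firefly luciferase reporter, 5000 cells/well in 5% FBS OPTI-MEM, treated with compound over a concentration series for 18-24 h at 37 C. Luciferase luminescence gave Nrf2 activity; CellTiter-Fluor fluorescence gave viability.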

[2] = qHTS for Inhibitors of Cell Surface uPA Generation: Validation Assay (AID 493164); further: 0% is about no effect
Method in brief: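 RAW 264.7 cells (4000/well) were plated overnight, then exposed for 18 h at 37 C, 5% CO2 to compounds in a 7-point 1:5 titration (2.45 nM–38.3 uM final). Intracellular ATP was read by ATP-Lite luminescence.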

[3] = target: Galactokinase (Homo sapiens) (UniProt P51570); test: qHTS Validation Assay for Inhibitors of Human Galactokinase (GALK) (AID 493189); further: 0% is about no effect
Sequence of Galactokinase (Homo sapiens) (P51570 whole entry, looked up): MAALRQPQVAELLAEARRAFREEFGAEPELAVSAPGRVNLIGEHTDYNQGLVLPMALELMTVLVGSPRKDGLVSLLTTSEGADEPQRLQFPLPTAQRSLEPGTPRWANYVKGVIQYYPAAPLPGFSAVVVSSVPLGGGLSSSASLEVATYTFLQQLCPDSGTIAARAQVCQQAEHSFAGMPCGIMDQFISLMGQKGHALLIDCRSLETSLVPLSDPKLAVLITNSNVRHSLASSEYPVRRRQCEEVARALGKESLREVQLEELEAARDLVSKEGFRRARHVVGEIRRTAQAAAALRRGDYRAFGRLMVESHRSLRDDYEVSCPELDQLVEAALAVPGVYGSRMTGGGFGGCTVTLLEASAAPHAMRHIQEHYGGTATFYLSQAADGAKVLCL
Method in brief: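 GALK (5 nM) with 35 uM ATP and 100 uM galactose in HEPES pH8.0, MgCl2, NaCl, DTT, BSA; 1 h at room temperature. Residual ATP read by Kinase-Glo Plus luminescence after 10 min.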

[4] = Validation screen for small molecules that induce DNA re-replication in SW480 colon adenocarcinoma cells (AID 504364); further: 0% is about no effect
Method in brief: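 SW480 cells (250/well) exposed 48 h at 37 C, 5% CO2, then Hoechst-stained 40 min. Nuclear DNA content imaged by fluorescence scanning (405 nm excitation, 500-530 nm emission); re-replication scored as increased nuclei with elevated intensity.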

[5] = target: Peptidyl-prolyl cis-trans isomerase NIMA-interacting 1 (Homo sapiens) (UniProt Q13526); test: qHTS Validation Assay to Find Inhibitors of Pin1 (AID 504536; active means well fitted inhibition curve with a large enough effect in the polarisation, with a control signal flat, not every such curve was filed as active; the % refers to the polarisation;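 further: 0% = full Pin1 enzyme wells and -100% = no-enzyme wells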)
Sequence of Peptidyl-prolyl cis-trans isomerase NIMA-interacting 1 (Homo sapiens) (Q13526 whole entry, looked up): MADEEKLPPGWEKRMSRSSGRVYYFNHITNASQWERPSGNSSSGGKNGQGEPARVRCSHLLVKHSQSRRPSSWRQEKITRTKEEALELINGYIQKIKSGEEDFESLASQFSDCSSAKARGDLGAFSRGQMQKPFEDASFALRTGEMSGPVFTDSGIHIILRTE
Method in brief: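 Fluorescence polarization competition: compounds (titration) displace HiFluor-488-labeled Pin1-1b peptide from Pin1 (0.3 uM final) in pH 7.5 HEPES buffer with DTT, 10 min at room temperature; %Activity normalized to no-enzyme wells, curves fitted.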

[6] = target: Phosphoglycerate kinase, glycosomal (Trypanosoma brucei brucei) (UniProt P07378); test: qHTS Validation Assay to Find Inhibitors of Phosphoglycerate Kinase (AID 504547);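 further: control wells lack PGK and mark full inhibition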
Sequence of Phosphoglycerate kinase, glycosomal (Trypanosoma brucei brucei) (P07378 whole entry, looked up): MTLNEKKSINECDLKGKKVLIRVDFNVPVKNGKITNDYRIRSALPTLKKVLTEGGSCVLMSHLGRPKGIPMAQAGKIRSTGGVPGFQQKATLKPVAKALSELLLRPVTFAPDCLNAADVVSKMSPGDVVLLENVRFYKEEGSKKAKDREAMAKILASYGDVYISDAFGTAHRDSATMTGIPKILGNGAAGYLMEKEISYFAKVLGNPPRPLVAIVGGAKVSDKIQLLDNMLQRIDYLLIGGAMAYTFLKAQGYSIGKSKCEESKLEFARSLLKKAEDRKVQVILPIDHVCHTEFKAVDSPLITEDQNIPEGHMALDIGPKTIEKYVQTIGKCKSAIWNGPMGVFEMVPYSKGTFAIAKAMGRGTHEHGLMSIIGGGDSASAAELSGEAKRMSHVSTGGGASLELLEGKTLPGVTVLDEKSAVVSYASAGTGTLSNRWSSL
Method in brief: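 Substrate/PGK mix plus compound; reaction started with GAPDH (100nM final) to form 1,3-BPG; 60 min RT; Kinase-Glo Plus 10 min; luminescence. TEA 100mM pH 7.6, MgCl2 5mM, Tween-20 0.01%.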

[7] = target: Ubiquitin carboxyl-terminal hydrolase 1 (Homo sapiens) (UniProt O94782); test: Inhibitors of USP1/UAF1: Pilot qHTS (AID 504865);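 further: rhodamine fluorescence freed from ubiquitin-rhodamine substrate followed over time; top concentration of the series differs between compounds; on the % scale 0 is the no-effect control and ±100 the full control effect; nearly all actives have a fitted effect of over 35% in size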
Sequence of Ubiquitin carboxyl-terminal hydrolase 1 (Homo sapiens) (O94782 whole entry, looked up): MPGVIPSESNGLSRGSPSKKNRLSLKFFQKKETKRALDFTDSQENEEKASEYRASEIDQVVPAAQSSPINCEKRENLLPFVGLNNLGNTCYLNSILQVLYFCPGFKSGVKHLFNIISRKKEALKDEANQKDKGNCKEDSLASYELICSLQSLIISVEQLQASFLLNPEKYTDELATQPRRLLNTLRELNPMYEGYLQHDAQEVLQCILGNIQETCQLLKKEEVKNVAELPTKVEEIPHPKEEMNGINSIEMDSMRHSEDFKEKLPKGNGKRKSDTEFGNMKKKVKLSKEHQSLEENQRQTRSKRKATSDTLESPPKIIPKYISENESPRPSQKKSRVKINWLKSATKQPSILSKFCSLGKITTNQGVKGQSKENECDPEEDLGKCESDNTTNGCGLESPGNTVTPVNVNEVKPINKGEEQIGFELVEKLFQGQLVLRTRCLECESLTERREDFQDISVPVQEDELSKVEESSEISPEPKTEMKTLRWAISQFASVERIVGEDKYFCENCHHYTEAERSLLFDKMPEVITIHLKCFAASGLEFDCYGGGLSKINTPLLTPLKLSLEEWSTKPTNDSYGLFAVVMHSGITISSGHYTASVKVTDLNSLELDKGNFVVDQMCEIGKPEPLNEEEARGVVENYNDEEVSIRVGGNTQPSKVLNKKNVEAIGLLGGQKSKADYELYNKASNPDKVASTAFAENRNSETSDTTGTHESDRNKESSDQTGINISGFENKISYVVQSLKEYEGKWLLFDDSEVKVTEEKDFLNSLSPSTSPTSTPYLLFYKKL
Method in brief: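 USP1/UAF1 complex (1nM) preincubated with compound 15 min at room temperature, then Ub-Rho substrate (150nM final) added. Fluorescence read kinetically at 480/540 nm, 6 reads every 60 seconds. Buffer: 50mM HEPES pH 7.8, 0.5mM EDTA, 0.1 mg/ml BSA, 1mM TCEP, 0.01% Tween-20.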

[8] = qHTS for Inhibitors of ATXN expression: Validation of Cytotoxic Assay (AID 588349); further: potency means the concentration at half of the fitted maximal effect
Method in brief: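 HEK293 cells treated with titrated compound for 72 hr at 37 degrees C; viability read as intracellular ATP by CellTiter Glo luminescence.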

[9] = target: Glucocorticoid receptor (Homo sapiens) (UniProt P04150); test: qHTS assay for small molecule agonists of glucocorticoid receptor signaling (AID 588532; active means well fitted curve in the direction sought with a large enough effect in the signal ratio, with a control signal flat; the % refers to the signal ratio;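 further: 100% = dexamethasone at 0.1 µM and 0% = DMSO only wells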); conditions: HeLa MMTV-bla, beta-lactamase ratio, agonist, 18 h; stronger effect = higher value; percent of dexamethasone control, DMSO zero
Sequence of Glucocorticoid receptor (Homo sapiens) (P04150 whole entry, looked up): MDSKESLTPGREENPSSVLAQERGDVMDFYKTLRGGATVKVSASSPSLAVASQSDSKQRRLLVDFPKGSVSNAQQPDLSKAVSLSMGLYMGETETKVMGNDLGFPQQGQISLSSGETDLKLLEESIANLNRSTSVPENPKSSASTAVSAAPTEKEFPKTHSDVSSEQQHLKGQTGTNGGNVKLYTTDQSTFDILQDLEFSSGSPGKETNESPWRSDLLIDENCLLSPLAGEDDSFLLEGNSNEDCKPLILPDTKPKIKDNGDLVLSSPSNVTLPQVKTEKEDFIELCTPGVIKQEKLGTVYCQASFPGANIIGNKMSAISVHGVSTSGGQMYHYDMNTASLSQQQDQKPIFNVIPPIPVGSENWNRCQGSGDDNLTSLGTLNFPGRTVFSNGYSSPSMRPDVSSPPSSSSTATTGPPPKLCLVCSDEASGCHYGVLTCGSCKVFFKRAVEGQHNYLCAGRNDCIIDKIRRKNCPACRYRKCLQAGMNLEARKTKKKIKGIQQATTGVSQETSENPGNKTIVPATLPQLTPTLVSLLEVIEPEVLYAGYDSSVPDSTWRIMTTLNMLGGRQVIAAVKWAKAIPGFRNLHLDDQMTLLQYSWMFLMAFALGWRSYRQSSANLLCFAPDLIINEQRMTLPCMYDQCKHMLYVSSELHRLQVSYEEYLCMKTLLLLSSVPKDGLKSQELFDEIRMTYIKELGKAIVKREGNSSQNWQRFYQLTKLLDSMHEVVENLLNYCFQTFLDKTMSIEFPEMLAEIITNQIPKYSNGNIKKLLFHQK
Method in brief: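 Titration series, up to 92 uM, applied to GRE-bla HeLa cells for 18 h at 37 C. Detection by CCF4 FRET substrate after 2 h at RT.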

[10] = target: Glucocorticoid receptor (Homo sapiens) (UniProt P04150); test: qHTS assay for small molecule antagonists of glucocorticoid receptor signaling (AID 588533; active means well fitted inhibition curve with a large enough effect in the signal ratio, with a control signal flat, not every such curve was filed as active; the % refers to the signal ratio;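 further: cells stimulated with 2 nM dexamethasone as agonist; on the % scale 0 is the no-effect control and ±100 the full control effect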)
Method in brief: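 Antagonist-mode qHTS: compound titrations added to GRE-bla HeLa cells, then dexamethasone 2 nM final; 18 h, 37 C. CCF4 FRET fluorescence normalized to dexamethasone and DMSO; IC50 from Hill fit.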

[11] = target: Estrogen receptor (Homo sapiens) (UniProt P03372); test: qHTS assay for small molecule antagonists of estrogen receptor alpha signaling (AID 588513; active means well fitted curve in the direction sought with a large enough effect in the signal ratio, with a control signal flat, not every such curve was filed as active; the % refers to the signal ratio; further: on the % scale 0 is the no-effect control and ±100 the full control effect)
Sequence of Estrogen receptor (Homo sapiens) (P03372 whole entry, looked up): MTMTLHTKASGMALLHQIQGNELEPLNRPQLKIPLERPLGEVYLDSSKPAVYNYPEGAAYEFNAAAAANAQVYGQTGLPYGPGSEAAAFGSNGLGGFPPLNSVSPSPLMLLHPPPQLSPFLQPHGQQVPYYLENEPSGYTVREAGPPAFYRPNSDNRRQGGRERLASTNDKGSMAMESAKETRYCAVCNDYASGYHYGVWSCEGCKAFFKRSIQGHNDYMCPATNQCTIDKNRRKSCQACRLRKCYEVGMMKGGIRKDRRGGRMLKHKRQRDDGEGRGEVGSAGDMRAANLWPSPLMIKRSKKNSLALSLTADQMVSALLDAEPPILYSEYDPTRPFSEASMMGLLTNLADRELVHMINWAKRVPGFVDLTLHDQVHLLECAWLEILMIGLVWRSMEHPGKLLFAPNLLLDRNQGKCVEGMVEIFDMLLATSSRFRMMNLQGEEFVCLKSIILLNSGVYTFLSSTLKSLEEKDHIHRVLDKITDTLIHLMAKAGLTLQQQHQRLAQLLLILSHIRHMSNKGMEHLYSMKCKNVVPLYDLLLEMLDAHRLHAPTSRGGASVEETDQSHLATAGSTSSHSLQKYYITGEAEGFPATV
Method in brief: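 ER-alpha-UAS-bla GripTite HEK 293 cells in medium with 2% charcoal/dextran-treated FBS were preincubated 4 h at 37 C, dosed with compound (1:2 titration), stimulated with 0.5nM 17-beta-estradiol for 18 h, then read by CCF4 beta-lactamase fluorescence.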

[12] = target: Estrogen receptor (Homo sapiens) (UniProt P03372); test: qHTS assay for small molecule agonists of estrogen receptor alpha signaling (AID 588514; calls by dose curve;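 further: 0% = vehicle only and 100% = reference agonist; nearly all actives have a fitted effect of over 70% in size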)
Method in brief: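 ER-alpha-UAS-bla GripTite HEK293 cells, 5000/well in 2% charcoal/dextran-stripped FBS medium, treated with compound titrations 18 h at 37 C. CCF4 beta-lactamase read by fluorescence after 2 h RT; normalised to 20 nM 17-beta-estradiol (100%) and DMSO (0%), Hill fit for EC50 and efficacy.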

[13] = target: Bile acid receptor (Homo sapiens) (UniProt Q96RI1); test: qHTS assay for small molecule antagonists of farnesoid X receptor signaling (AID 588526; calls by dose curve; further: on the % scale 0 is the no-effect control and ±100 the full control effect)
Method in brief: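 Concentration-response titrations were fitted to the Hill equation for half-maximal inhibition and maximal response, with data normalised to 50 uM chenodeoxycholic acid and DMSO control wells. Cells: FXR-UAS-bla HEK293T, dialyzed FBS.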

[14] = target: Peroxisome proliferator-activated receptor gamma (Homo sapiens) (UniProt P37231); test: qHTS assay for small molecule agonists of peroxisome proliferator-activated receptor gamma signaling (AID 588536; active means well fitted curve in the direction sought with a large enough effect in the signal ratio, with a control signal flat, not every such curve was filed as active; the % refers to the signal ratio;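 further: 0% = DMSO basal wells and 100% = rosiglitazone at 2 µM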)
Sequence of Peroxisome proliferator-activated receptor gamma (Homo sapiens) (P37231 whole entry, looked up): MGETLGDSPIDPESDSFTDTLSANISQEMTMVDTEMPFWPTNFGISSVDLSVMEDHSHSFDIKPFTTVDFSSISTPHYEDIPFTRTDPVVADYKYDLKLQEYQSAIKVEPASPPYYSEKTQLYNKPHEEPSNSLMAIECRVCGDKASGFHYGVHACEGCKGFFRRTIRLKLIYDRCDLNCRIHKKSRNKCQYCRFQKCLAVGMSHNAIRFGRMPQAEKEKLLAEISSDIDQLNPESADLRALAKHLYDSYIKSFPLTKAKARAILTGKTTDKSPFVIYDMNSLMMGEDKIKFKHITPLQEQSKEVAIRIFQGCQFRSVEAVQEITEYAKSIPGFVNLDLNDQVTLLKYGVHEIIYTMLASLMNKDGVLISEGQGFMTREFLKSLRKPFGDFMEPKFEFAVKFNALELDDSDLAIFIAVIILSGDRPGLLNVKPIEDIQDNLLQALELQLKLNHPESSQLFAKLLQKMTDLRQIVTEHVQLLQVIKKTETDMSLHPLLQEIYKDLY
Method in brief: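 Ratiometric blue/green fluorescence (405 nm excitation; 460 and 530 nm emission) from CCF4-loaded HEK293 reporter cells serves as signal. Exposure to test compounds lasts 16 h at 37 C in medium containing 1% charcoal/dextran-treated serum.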

[15] = qHTS assay for small molecule antagonists of peroxisome proliferator-activated receptor delta signaling (AID 588535; active means well fitted inhibition curve with a large enough effect in the signal ratio, with a control signal flat, not every such curve was filed as active; the % refers to the signal ratio;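 on max response: cells co-treated with a PPAR-delta agonist as stimulator during compound exposure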); conditions: HEK293T PPARd-UAS-bla, beta-lactamase FRET ratio, 18 h; 460 nm channel
Method in brief: (§1)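 Reporter: UAS-bla under PPAR-delta response element, HEK293T host. Medium: 2% charcoal/dextran FBS. Dosing: titration, 18 hrs, 37 C. Detection: CCF4, 2 hrs RT, 405 ex/460 and 530 em.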

[16] = target: Peroxisome proliferator-activated receptor delta (Homo sapiens) (UniProt Q03181); test: as above
Sequence of Peroxisome proliferator-activated receptor delta (Homo sapiens) (Q03181 whole entry, looked up): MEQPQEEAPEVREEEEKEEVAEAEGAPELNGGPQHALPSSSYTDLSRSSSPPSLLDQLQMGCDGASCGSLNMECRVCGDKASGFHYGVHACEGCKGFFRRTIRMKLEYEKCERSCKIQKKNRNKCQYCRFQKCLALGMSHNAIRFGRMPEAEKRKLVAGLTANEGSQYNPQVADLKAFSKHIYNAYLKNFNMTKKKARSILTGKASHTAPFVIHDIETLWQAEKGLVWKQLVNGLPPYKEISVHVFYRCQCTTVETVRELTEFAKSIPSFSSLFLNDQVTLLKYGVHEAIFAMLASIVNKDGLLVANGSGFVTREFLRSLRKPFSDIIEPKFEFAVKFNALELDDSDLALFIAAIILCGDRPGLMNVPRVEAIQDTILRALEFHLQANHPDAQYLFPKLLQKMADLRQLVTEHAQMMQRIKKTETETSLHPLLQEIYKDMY
Method in brief: as §1

[17] = target: Vitamin D3 receptor (Homo sapiens) (UniProt P11473); test: qHTS assay for small molecule antagonists of vitamin D receptor signaling (AID 588541; calls by dose curve;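 further: receptor activated by calcitriol during compound treatment; series mostly up to about 77 µM; on the % scale 0 is the no-effect control and ±100 the full control effect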)
Method in brief: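 VDR-UAS-bla HEK293T cells (2000/well, 2% charcoal-stripped FBS) were treated with titrated compounds plus 1-alpha,25-dihydroxyvitamin D3 (50 nM or 3 nM final) for 16 h at 37 C. CCF4 beta-lactamase fluorescence was read; Hill fits gave IC50.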

[18] = target: Vitamin D3 receptor (Homo sapiens) (UniProt P11473); test: qHTS assay for small molecule agonists of vitamin D receptor signaling (AID 588543; calls by dose curve;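 further: 0% = DMSO basal and 100% = reference agonist control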)
Method in brief: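 GeneBLAzer VDR-UAS-bla HEK293T cells in 2% charcoal-stripped FBS medium were dosed with compound titrations for 16 h at 37 °C; CCF4 β-lactamase readout (405 nm ex, 460/530 nm em). EC50 and efficacy from Hill fits, normalized to 50 nM calcitriol (100%) and DMSO (0%).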

[19] = target: Androgen receptor (Homo sapiens) (UniProt P10275); test: qHTS assay for small molecule antagonists of androgen receptor signaling (AID 588516; active means well fitted curve in the direction sought with a large enough effect in the signal ratio, with a control signal flat, not every such curve was filed as active; the % refers to the signal ratio; further: on the % scale 0 is the no-effect control and ±100 the full control effect)
Sequence of Androgen receptor (Homo sapiens) (P10275 whole entry, looked up): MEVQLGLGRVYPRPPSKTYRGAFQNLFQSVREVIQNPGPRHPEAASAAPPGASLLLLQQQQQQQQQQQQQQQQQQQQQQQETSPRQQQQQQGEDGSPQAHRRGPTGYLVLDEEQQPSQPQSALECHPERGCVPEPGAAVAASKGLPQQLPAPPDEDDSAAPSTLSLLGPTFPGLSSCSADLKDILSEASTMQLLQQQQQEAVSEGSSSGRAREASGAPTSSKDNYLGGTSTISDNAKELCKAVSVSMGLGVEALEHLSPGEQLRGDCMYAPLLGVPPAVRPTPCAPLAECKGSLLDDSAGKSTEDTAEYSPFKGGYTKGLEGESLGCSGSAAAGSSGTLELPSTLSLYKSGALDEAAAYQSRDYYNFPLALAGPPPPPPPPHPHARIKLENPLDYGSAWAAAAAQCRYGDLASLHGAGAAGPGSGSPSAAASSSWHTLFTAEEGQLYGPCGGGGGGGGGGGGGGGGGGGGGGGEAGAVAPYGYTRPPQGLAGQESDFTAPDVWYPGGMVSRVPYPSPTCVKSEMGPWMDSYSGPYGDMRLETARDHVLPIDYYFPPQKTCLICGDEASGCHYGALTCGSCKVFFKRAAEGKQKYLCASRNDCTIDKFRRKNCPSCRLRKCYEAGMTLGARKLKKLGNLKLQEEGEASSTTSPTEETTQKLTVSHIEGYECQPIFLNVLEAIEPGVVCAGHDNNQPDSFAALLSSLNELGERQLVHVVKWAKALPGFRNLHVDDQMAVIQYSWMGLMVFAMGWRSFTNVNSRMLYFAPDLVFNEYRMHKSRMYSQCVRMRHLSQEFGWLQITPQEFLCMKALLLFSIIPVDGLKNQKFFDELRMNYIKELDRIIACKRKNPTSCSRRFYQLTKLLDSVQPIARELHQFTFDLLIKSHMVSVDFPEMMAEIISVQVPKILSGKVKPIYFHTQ
Method in brief: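 AR-UAS-bla-GripTite HEK 293 cells (2000/well, 5 h at 37 C) received compound titrations, then R1881 at 10 nM final; after 16 h at 37 C, CCF4 dye 2 h RT, beta-lactamase fluorescence read; IC50 from Hill fits.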

[20] = target: Androgen receptor (Homo sapiens) (UniProt P10275); test: qHTS assay for small molecule agonists of androgen receptor signaling (AID 588515; active means well fitted curve in the direction sought with a large enough effect in the signal ratio, with a control signal flat; the % refers to the signal ratio; further: on the % scale 0 is the no-effect control and ±100 the full control effect); conditions: AR-UAS-bla HEK293, beta-lactamase ratio, agonist 16 h; stronger effect = higher value
Method in brief: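 EC50 and efficacy came from Hill fits of titrations (up to 92 uM) normalized to 30 nM R1881 as 100% and DMSO as 0%. Compound exposure was 16 h at 37 C on AR-UAS-bla HEK293 cells, with a 405/460/530 nm CCF4 fluorescence read.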

O=C1NCC2(CCN(CCc3ccccc3)CC2)O1
1.8%: viability change [1]
inactive: outcome [1] | outcome [2] | outcome [3] | outcome [4] | outcome [5] | outcome [6] | Potency [7] | Potency [8]

CC(C)(C)c1ccc(C(O)CCCN2CCC(C(O)(c3ccccc3)c3ccccc3)CC2)cc1 (configuration not stated)
-16.1%: viability change [1]
inactive: outcome [1] | outcome [2] | outcome [3] | outcome [4] | outcome [5] | outcome [6]

COc1cccc(-c2cc(=O)c3ccccc3o2)c1N
-8.39%: viability change [1]
inactive: outcome [1] | outcome [2] | outcome [3] | outcome [4] | outcome [5] | outcome [6] | Potency [7] | Potency [8]

CC/C(=C(\c1ccccc1)c1ccc(OCCN(C)C)cc1)c1ccccc1
inactive: outcome [1] | outcome [2] | outcome [3] | outcome [4] | outcome [5] | outcome [6] | activation [9] 5.77% and -2.85% | Potency [10]
7.91%: viability change [1]
active: Potency [8] 25.1 µM

COC(=O)[C@@H]1[C@H]2C[C@H]3c4[nH]c5ccccc5c4CCN3C[C@@H]2CC[C@@H]1O
2.98%: viability change [1]
inactive: outcome [1] | outcome [2] | outcome [3] | outcome [4] | outcome [5] | outcome [6] | Potency [7] | Potency [8]

CCCCC1C(=O)N(c2ccccc2)N(c2ccccc2)C1=O
inactive: outcome [1] | outcome [2] | outcome [3] | outcome [4] | outcome [5] | outcome [6] | Potency [7] | Potency [8] | Potency [11] | outcome [12] | outcome [13] | activation [9] -0.201% and -2.53% | Potency [10] | outcome [14]
-3.3%: viability change [1]

COc1ccccc1N1CCN(CCCNc2cc(=O)n(C)c(=O)n2C)CC1
-8.38%: viability change [1]
inactive: outcome [1] | outcome [2] | outcome [3] | outcome [4] | outcome [5] | outcome [6] | Potency [7] | Potency [8]

CN(C)CCC(c1ccccc1)c1ccccn1 (configuration not stated)
3.7%: viability change [1]
37.9%: max response [15]
inactive: outcome [1] | outcome [2] | outcome [3] | outcome [4] | outcome [5] | outcome [6] | Potency [7] | Potency [8] | activation [9] 4.14% | outcome [16] | outcome [14] | outcome [17] | outcome [18]

CCN(CC)CCOC(=O)c1ccc(N)cc1
inactive: outcome [1] | outcome [2] | outcome [3] | outcome [4] | outcome [5] | outcome [6] | Potency [7] | Potency [8]
0.523%: viability change [1]

CCCNC(=O)NS(=O)(=O)c1ccc(Cl)cc1
-0.767%: viability change [1]
8.72%: max response [15]
inactive: outcome [1] | outcome [2] | outcome [3] | outcome [4] | outcome [5] | outcome [6] | Potency [7] | Potency [8] | Potency [11] | outcome [12] | activation [9] 0.922% and 6.93% | Potency [10] | outcome [16] | outcome [14] | outcome [17] | outcome [18]

NC(N)=Nc1nc(CSCC/C(N)=N/S(N)(=O)=O)cs1
inactive: outcome [1] | outcome [2] | outcome [3] | outcome [4] | outcome [5] | outcome [6] | Potency [7] | Potency [8]
-0.651%: viability change [1]

O=c1c(-c2ccc(O)cc2)coc2cc(O)ccc12
1.29%: viability change [1]
inactive: outcome [1] | outcome [2] | outcome [3] | outcome [4] | outcome [5] | outcome [6] | Potency [7] | Potency [8] | outcome [19] | outcome [13] | activation [9] -8.98% and -6.42% | Potency [10] | outcome [16] | outcome [14]
40.9% and 70.8%: max response [15]

CC1=C(/C=C/C(C)=C/C=C/C(C)=C/C(=O)Nc2ccc(O)cc2)C(C)(C)CCC1
inactive: outcome [3] | outcome [4] | outcome [12]

O=C(O)CCc1nc(-c2ccccc2)c(-c2ccccc2)o1
inactive: outcome [3] | outcome [4]

O=c1[nH]cnc2c1ncn2[C@H]1CC[C@@H](CO)O1
inactive: outcome [12] | Potency [10] | outcome [14]

O=C(O)c1cc(-c2ccccc2)nc2ccccc12
inactive: activation [20] -15.7% | outcome [19] | Potency [10]

CCn1cc(C(=O)O)c(=O)c2ccc(C)nc21
inactive: outcome [14]
